Bioassay records as filed in PubChem.
MCF10A rerep – A quantitative high throughput screen for small molecules that induce DNA re-replication in MCF 10a normal breast cells; MCF 10A DNA re-replication, Hoechst nuclear intensity, 48 h; Potency, µM (top dose mostly 46.1 µM), for inactives: top-dose activity, positive = re-replication, most hits filed as activators; hit rate 2.9% among 350,000; AID 624296, 2012; further: % of control where 0% means no effect; nearly all actives have a fitted effect of over 50% in size
ALOX12 inh – Primary qHTS assay for inhibitors of human arachidonate 12S-lipoxygenase (ALOX12): Round 2. Polyunsaturated fatty acid lipoxygenase ALOX12 (Homo sapiens), P18054. hit rate 1.1% among 580,000. Potency, µM (doses to about 108 µM), for inactives: at the highest dose activity change, negative = inhibition, most hits filed as inhibitors. purified 12hLO, xylenol orange hydroperoxide absorbance; further: on the % scale 0 is the no-effect control and ±100 the full control effect
Target sequence (P18054 whole entry, looked up): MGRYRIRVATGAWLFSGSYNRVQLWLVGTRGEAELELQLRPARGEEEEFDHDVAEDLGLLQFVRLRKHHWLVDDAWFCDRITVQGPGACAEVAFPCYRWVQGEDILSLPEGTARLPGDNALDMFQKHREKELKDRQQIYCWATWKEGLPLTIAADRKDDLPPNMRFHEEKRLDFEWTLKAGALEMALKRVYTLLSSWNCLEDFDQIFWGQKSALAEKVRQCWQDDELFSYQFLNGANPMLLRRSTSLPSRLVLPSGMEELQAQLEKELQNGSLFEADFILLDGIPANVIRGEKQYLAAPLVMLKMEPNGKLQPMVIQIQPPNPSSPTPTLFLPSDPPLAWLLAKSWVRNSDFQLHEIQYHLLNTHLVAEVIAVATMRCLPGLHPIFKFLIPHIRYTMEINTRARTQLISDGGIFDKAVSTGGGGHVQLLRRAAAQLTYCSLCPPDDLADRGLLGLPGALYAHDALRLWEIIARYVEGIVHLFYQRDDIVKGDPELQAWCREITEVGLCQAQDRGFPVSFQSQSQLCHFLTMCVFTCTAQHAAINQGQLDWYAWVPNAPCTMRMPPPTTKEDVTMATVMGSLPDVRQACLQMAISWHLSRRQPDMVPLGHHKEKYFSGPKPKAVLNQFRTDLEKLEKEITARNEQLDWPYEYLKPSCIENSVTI
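Purified human 12hLO at 150 nM in 25 mM Hepes, 0.01% Triton X-100, pH 7.0, preincubated 15 min at room temperature with compound. Reaction started with 40 uM arachidonic acid, 30 min at room temperature. Hydroperoxide measured by Fe-xylenol orange, 573/405 nm absorbance ratio.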
KB-V1 cytotox – qHTS assay for MDR1-selective chemotherapeutics: Primary screen using the drug-selected MDR subline cells KB-V1; KB-V1 MDR cells viability, CellTiter-Glo, 72 h; Potency, µM (doses to about 46.1 µM), usual class: cytotoxic; hit rate 3.4% among 400,000; further: on the % scale 0 is the no-effect control and ±100 the full control effect; nearly all actives have a fitted effect of over 60% in size
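Luminescent ATP read-out (CellTiter-Glo, 10 min) measures survival of drug-selected KB-V1 MDR cells after 72 h, 37 degrees C compound exposure. Medium: phenol-red-free DMEM, 10% FBS. Values from fitted concentration-response curves.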
SW480 rereplic – A quantitative high throughput screen for small molecules that induce DNA re-replication in SW480 colon adenocarcinoma cells; SW480 DNA re-replication, Hoechst DNA content imaging, 48 h; Potency, µM (top dose mostly 46.1 µM), without a hit: at the highest dose re-replication activation, usual class: activators; hit rate 1.8% among 340,000; AID 624297, 2012; further: % of control where 0% means no effect; nearly all actives have a fitted effect of over 55% in size
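Hoechst fluorescence of nuclei (405 nm excitation, 500-530 nm emission) measured by plate-scanning imager after 48 hr compound exposure at 37 C; re-replication scored as increased number of nuclei with elevated intensity.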
KB-3-1 cytotox – qHTS assay for MDR1-selective chemotherapeutics: Primary screen using the parental adenocarcinoma cell KB-3-1; KB-3-1 viability, CellTiter-Glo ATP luminescence, 72 h; Potency, µM (highest dose often 46.1 µM), actives largely listed as cytotoxic; hit rate 1.4% among 400,000; AID 1347075, 2019; further: on the % scale 0 is the no-effect control and ±100 the full control effect; nearly all actives have a fitted effect of over 60% in size
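Cells are dispensed, compounds pinned in, plates held at 37 °C for 72 h, then CellTiter-Glo is added and luminescence read after 10 minutes. Cell line: parental KB-3-1 in phenol-red-free DMEM, 10% FBS.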
PINK1 modulator – A Quantitative High throughput Screen to Identify Chemical Modulators of PINK1 Expression. PINK1 immunofluorescence, high-content cytometry, 24 h. Potency, µM (series often up to 76.6 µM), for inactives: at the highest dose activation (PINK1 increase), usual class: activators. hit rate 0.2% among 410,000. AID 624263, 2012; active means well fitted activation curve with a large enough effect; inconclusive means small, poorly fitted or top-dose-only effect; cell line not stated here; further: % of control where 0% means no effect; nearly all actives have a fitted effect of over 65% in size
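PINK1 protein level read as immunofluorescence by microplate cytometer in a fixed, stained stable cell line after 24 h exposure to five compound concentrations, with CCCP as control.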
* = called active by the depositor; i = inactive; ? = inconclusive; . = no result given; [ ] = dose if it differs, or a comment. An excerpt weighted towards active compounds, which were near 5.8% of everything screened. Unless noted, the call rests on the fitted dose curve; in most records, active means well fitted curve in the direction sought with a large enough effect; inconclusive means small, poorly fitted or top-dose-only effect, or another doubt; inactive means no such curve, though single readings can be large; an effect the other way counts as inactive or inconclusive. Potency means the concentration at half of the fitted maximal effect.

SMILES | MCF10A rerep | ALOX12 inh | KB-V1 cytotox | SW480 rereplic | KB-3-1 cytotox | PINK1 modulator
CCOC1CCCc2oc(-c3ccc(N(C)C)cc3)c(C(=O)OC)c21 (centres undefined) | . | ? | 8.2µM* | . | ? | 4%
O=C(COc1ccc2c(c1)CCC2)NCc1ccccc1CN1CCCCC1 | . | -18% | . | . | . | .
O=C(Nc1ccccc1)Nc1nnc(C2CCCC2)s1 | . | -1% | . | . | . | .
COc1cc2c(cc1OC)C(c1cc3cc4c(cc3[nH]c1=O)OCO4)N(C(=O)C(C)C)CC2 (centres undefined) | 8.2µM* | 5% | i | ? | i | -2%[38.3 µM]
CCC/C(C#Cc1ccsc1)=C1/c2ccccc2C(=O)N1c1ccccc1 | 23µM* | ? | ? | ? | i | -1%
COc1ccc(C(=O)NNC(=S)NC(=O)c2ccc(F)cc2)cc1Br | 10% | ? | ? | -22% | i | 1%
COc1cc(C(=O)Oc2ccccc2/C=N/NC(=O)c2ccc(C)c(Cl)c2)cc(OC)c1OC | -2% | 8% | ? | ? | ? | ?
CCCC(OC(=O)CC1Sc2ccccc2NC1=O)C(=O)NCc1ccco1 (centres undefined) | ? | 32µM* | ? | 7% | i | .
Nc1c(C(=O)NCc2ccccc2)c2nc3ccccc3nc2n1CCCN1CCOCC1 | 18µM* | -26% | i | 18µM* | i | -2%
COc1ccc2c(Cn3cnc4cc([N+](=O)[O-])ccc4c3=O)cc(=O)oc2c1 | 9.2µM* | . | 4.6µM* | 5.8µM* | 4.6µM* | 4%
COc1ccccc1CCC(=O)Nc1ccc2c(c1)c(=O)n(C)n2-c1cccs1 | . | -2% | i | . | 3.3µM* | 4%
CSc1ccc(S(=O)(=O)NCC(=O)OCCOc2ccccc2)cc1[N+](=O)[O-] | ? | -27% | i | 4% | i | 13%
COC(=O)c1[nH]c2c(c1C)C(=O)CC(c1cccc(OC)c1)C2 (centres undefined) | ? | -1% | ? | 0.73µM* | ? | 14%
CNC(=O)c1nc(-c2ccc(COc3ccc4c(c3)OCO4)cc2)no1 | . | -38% | . | . | . | .
CCn1cnc2c(cnn2-c2ccccc2)c1=O | 8% | 0% | 10µM* | 4% | ? | 0%
CN(Cc1ccccc1)C(=O)c1ccc2c(c1)N(Cc1ccc(Cl)cc1)C(=O)c1ccccc1S2=O (centres undefined) | . | ? | ? | . | 16µM* | 0%
Cc1cc(C)c(C(O)C(C)Sc2ccc(Cl)cc2)cc1C (centres undefined) | . | -34% | . | . | . | .
CCc1nnc(NC(=O)c2ccc(S(=O)(=O)N3CCCC(C)C3)cc2)s1 (centres undefined) | -1% | 15% | i | -41% | i | 0%
COc1cc(C)c(/C=C(\C#N)C(=O)Nc2cccc(C)c2)cc1C(C)C | 21µM* | 2% | i | -2% | i | 10%
Cc1ccc(C)c(Sc2ccc(NC(=O)C3CCC(C(C)(C)C)CC3)cc2)c1 (centres undefined) | . | 9% | . | . | . | .
COc1ccc(OCC(=O)NNC(=O)C(=O)Nc2ccccc2)cc1 | 22% | 1% | i | -25% | i | 0%
Cc1ccc(OCCOC(=O)Nc2ccccc2)cc1 | 3% | -15% | ? | -2% | i | 5%
CCCc1nc2ccccc2n1CC(O)c1ccc(F)cc1 (centres undefined) | . | -5% | . | . | . | .
C[S+](=O)([O-])CCn1ncc2cc(OCc3cccc(-c4cccc(O)c4)c3)ccc21 | . | -13%[176 µM] | . | . | . | .
CC(=O)N1CCC2(CC1)CN(C(=O)Cc1cccc(O)c1)Cc1ccccc1O2 | . | 11%[6.33 µM] | . | . | . | .
SMILES | MCF10A rerep | ALOX12 inh | KB-V1 cytotox | SW480 rereplic | KB-3-1 cytotox | PINK1 modulator
CCOc1ccc(OCc2ccc(C(=O)NCc3ccncc3)o2)cc1 | 18µM* | -2% | ? | -2% | i | -7%[38.3 µM]
Cc1cccc(-c2oc3ccc(-c4ccc5c(c4)OCO5)cc3c2/C=C/c2ccc(N)cc2)c1 | ? | . | ? | 16µM* | i | 3%
O=C1NC[C@H](Cc2ccccc2)N(C[C@H]2CCCN2C[C@H](Cc2ccccc2)N2C[C@H](Cc3ccc(O)cc3)N(CC3CCCCCC3)C(=O)C2=O)C1=O | ? | ? | i | ? | i | 3%
O=C(Oc1ccc2cc(-c3ccccc3)c(=O)oc2c1)c1ccco1 | . | -9% | . | . | . | .
Cc1ccc(N(CC(=O)Nc2ccccc2-c2ccccc2)S(=O)(=O)c2ccccc2)c(C)c1 | 21µM* | -6% | i | 5% | i | 4%
O=C(Cn1c(=O)c(CCC(=O)NC2CC2)nc2ccccc21)Nc1cccc(C(F)(F)F)c1 | . | 6% | . | . | . | .
CN1CCN(c2ccc(CNC(=O)c3cc4ccccc4o3)cc2)CC1 | 23µM* | 58% | i | -5% | i | 0%
CC[C@]12c3[nH]c4ccc(Cl)cc4c3CCN1C(=O)[C@@H](CC(=O)NCC13CC4CC(CC(C4)C1)C3)C[C@@H]2C(=O)N1CCN(C(=O)c2ccco2)CC1 | 21µM* | ? | ? | ? | ? | 18%
Cc1oc2cc(OCC(=O)NC(C)c3ccco3)ccc2c(=O)c1Oc1ccccc1 (centres undefined) | . | -7% | . | . | . | .
Cn1c(CN2CCCCC2)nc2cc(NC(=O)c3ccccc3)ccc21 | -5% | 24% | 8.2µM* | 5% | i | 8%[38.3 µM]
S=c1nc(-c2ccc(Cl)cc2)[nH][nH]1 | 11% | ? | i | -10% | i | -3%
CCN(CC)c1cc(C(F)(F)F)nc(-c2ccccn2)n1 | ? | 0% | 18µM* | ? | i | 8%[38.3 µM]
Cn1c(Sc2ccc(C(F)(F)F)cc2[N+](=O)[O-])nnc1-c1ccccc1 | 13% | -17% | 21µM* | 4% | i | 2%[38.3 µM]
CCCCCCC1COC(c2ccc(OCC)cc2)OC1 (centres undefined) | . | 5% | . | . | . | .
